# Rows were chosen to be rich in hits. Some 4% of all compounds tested hit in one or more screens of this group.
# Mtb betalactam = beta-lactam sensitization of Mtb H37Rv, H37Rv; M. tuberculosis H37Rv growth with meropenem, percent inhibition; inhibition, % at 25 µM; actives 0.27% (n = 330,000); AID 434955, 2010; call rule not given here;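 also: growth measured after seven days incubation then overnight dye step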
# GDH-TPI inh = GDH-TPI coupling enzyme inhibitors, primary screen, artefact control for M. tuberculosis FBA inhibitor project, biochemical, absorbance, full deck; inhibition, % at 4.8 µM; AID 588335, 2011; actives 1.2% (n = 360,000); GDH-TPI coupled enzyme counterscreen, NADH absorbance
# MazEF act = activators of E. coli MazEF toxin-antitoxin RNase, primary screen, biochemical, fluorescence, uHTS. Endoribonuclease toxin MazF (Escherichia coli (strain K12)), P0AE70. FAM/BHQ RNA-DNA oligo cleavage fluorescence, 5 h. activation, % at 20 µM. actives 0.32% (n = 350,000); in the data active = activation above about 50%
# FBA Mtb inh = Mtb FBA enzyme inhibitors, primary screen, biochemical, fluorescence, strain H37Rv. purified M. tuberculosis FBA, fluorescence read-out. actives 2.3% (n = 360,000). Fructose-bisphosphate aldolase (Mycobacterium tuberculosis (strain ATCC 25618 / H37Rv)), …. inhibition, % at 1 µM; in the data active = inhibition above about 27%
# Target sequence (P9WQA3 whole entry, looked up): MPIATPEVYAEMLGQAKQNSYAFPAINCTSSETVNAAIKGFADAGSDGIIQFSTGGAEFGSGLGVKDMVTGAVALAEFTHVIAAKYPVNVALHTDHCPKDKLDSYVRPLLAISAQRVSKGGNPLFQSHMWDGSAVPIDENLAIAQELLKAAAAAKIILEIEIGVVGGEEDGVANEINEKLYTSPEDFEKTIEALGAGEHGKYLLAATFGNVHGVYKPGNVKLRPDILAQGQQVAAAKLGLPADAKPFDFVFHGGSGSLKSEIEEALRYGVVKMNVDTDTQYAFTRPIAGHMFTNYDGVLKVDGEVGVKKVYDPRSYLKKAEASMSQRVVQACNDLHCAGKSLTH
# CCHF vOTU inh-1 = CCHFV vOTU protease inhibitors, primary screen, biochemical, Pep-AMC substrate, fluorescence | Crimean-Congo hemorrhagic fever virus L polyprotein viral ovarian tumor (vOTU) protease … | inhibition, % at 11.5 µM | actives 0.55% (n = 370,000) | AID 651958, 2012
# CCHF vOTU inh-2 = CCHFV vOTU protease inhibitors, confirmation, biochemical, Pep-AMC substrate, fluorescence; shares compounds with CCHF vOTU inh-1; Recombinant CCHFV vOTU; inhibition, % at 11.5 µM; actives 17% (n = 1,900); AID 686976, 2013
# Numbers stand for hits; – = inactive; ? = inconclusive; · = no result shown. Rule as the data show it, unless noted: active = inhibition above about 30%; inactive = the rest.
SMILES,Mtb betalactam,GDH-TPI inh,MazEF act,FBA Mtb inh,CCHF vOTU inh-1,CCHF vOTU inh-2
Cc1ccc([C@H]2C(C(=O)O)=CC[C@@H](c3ccc(C)cc3)N2S(=O)(=O)c2ccccc2C)cc1,–,–,–,–,35,–
COc1cc(C2CC(=O)C3=C(C2)Nc2ncnn2C3c2cccs2)cc(OC)c1OC (stereo not given),–,–,–,–,–,·
O=c1c(C=NCc2cccnc2)c(C(F)(F)F)[nH]n1-c1nc2ccccc2s1,–,–,–,–,30,–
Cc1cc(C)nc(OC(=O)c2ccc(Cl)cc2Cl)n1,–,·,·,·,30,–
CCCN1C(=O)c2n[nH]c(C)c2C1c1ccc(Br)cc1 (stereo not given),·,·,·,·,–,·
O=C(Nc1ccc(F)cc1F)c1cc(-c2ccc(Cl)cc2)nc2ccccc12,·,·,·,·,–,·
Cn1c(C(=O)NCCCN2CCCC2=O)cc2c(=O)n(C)c3ccccc3c21,–,–,–,–,–,·
CS(=O)(=O)N(Cc1ccccc1)c1ccc(C(=O)NCC2CCCO2)cc1 (stereo not given),–,–,–,–,35,–
CCOC(=O)C1CCCN(C2=C(NS(=O)(=O)c3ccc(Br)cc3)C(=O)c3ccccc3C2=O)C1 (stereo not given),–,–,–,–,76.2,–
CCN(CC)CCN(Cc1cc2cc3c(cc2[nH]c1=O)OCCO3)C(=S)NCCOC,·,–,–,–,–,·
C=CCn1c(N)nc2ccccc21,–,–,–,–,–,·
O=[N+]([O-])c1ccc(N(CCO)CCO)c2c1no[n+]2[O-],·,–,–,–,–,·
COC(=O)C1=C(c2ccc(OC(F)(F)F)cc2)C[C@@H]2CC[C@H]1N2C(=O)NCCOc1ccccc1,–,–,–,–,30,–
C(=N\Nc1nc(-c2ccccc2)cs1)/c1ccco1,–,–,–,–,31,–
CC(C)NC(=O)C1(C)CCN1C(=O)c1cccc(F)c1 (stereo not given),·,–,·,–,–,·
CN(C(=O)COC(=O)C(C)(C)Oc1ccc(Cl)cc1)c1c(N)n(Cc2ccccc2)c(=O)[nH]c1=O,–,–,–,–,–,·
Cc1cc(N2CCN(C(=O)OC(C)(C)C)C[C@H]2C)ccc1N1CCS(=O)(=O)CC1,·,·,·,·,–,·
COC(=O)c1sc(N2C(=O)C(O)=C(C(=O)c3ccc(C)o3)C2c2ccc([N+](=O)[O-])cc2)nc1C (stereo not given),–,–,–,–,31,–
CN(C)c1ccc(/C=C/c2nc3ccccc3c(=O)n2CCO)cc1,–,–,–,–,29.6,–
Cc1cc(C)nc(SCC(=O)N(C)CC(=O)Nc2c(Cl)cccc2Cl)n1,–,–,–,–,34,–
COc1ccc(S(=O)(=O)/N=C2\C=C(Nc3ccc(O)cc3)C(=O)c3ccccc32)cc1,–,–,–,–,110,105
O=C(OC12CCCN(C1)/C(=C/c1cccc(Cl)c1)C2)C1CCCCC1 (stereo not given),·,·,·,·,–,·
CC(C)Cc1ccc(-c2cc3nc(NCCCn4ccnc4)ccn3n2)cc1,·,–,·,–,29.9,–
Brc1ccc(-c2csc(N/N=C/c3ccco3)n2)cc1,–,–,–,–,–,·
CCOC(=O)c1c(C)oc2c1c(C=NCC1CCCO1)c(O)c1ccccc12 (stereo not given),·,–,–,–,35.4,53.3
SMILES,Mtb betalactam,GDH-TPI inh,MazEF act,FBA Mtb inh,CCHF vOTU inh-1,CCHF vOTU inh-2
COc1ccc2sc(-c3ccc(S(C)(=O)=O)cc3)c(C(=O)NCCc3c[nH]c4ccccc34)c2c1,–,–,–,–,–,·
CCCCn1c(N)c(N(CC(C)C)C(=O)c2cccs2)c(=O)[nH]c1=O,–,–,–,–,39,–
COc1ccccc1CC(=O)Nc1ccc(S(=O)(=O)N2CCN(C)CC2)cc1,–,–,–,–,40,–
COc1ccc(CC(=O)N2CCN(C(=O)c3ccc4nc(C)n(C5CCCC5)c4c3)CC2)cc1,·,·,·,·,–,·
CCCCCCN1C[C@H](n2cc(COC(=O)c3ccccc3)nn2)[C@@H](O)C[C@@H]1c1ccc(OC)cc1,·,–,–,–,–,·
N#Cc1nc(COc2cccc(Cl)c2)oc1N1CCCC1,–,–,–,–,–,·
CCc1ccc(CCNC(=O)OC2CC3CC2[C@H]2CCCCN2C3)cc1 (stereo not given in full),·,·,·,·,–,·

# Screening data (PubChem BioAssay)
